Data reported in PubChem BioAssay (Tox21).
Results filed as inconclusive are left out. Entries that show only a call come without a potency. The source made the active and inactive calls. The call rests on the fitted dose curve; in most records, active means well fitted cell-killing curve with a large enough effect in the repeat runs; inconclusive means weak or mixed curves; inactive means no such curve, though single readings can be large or run the other way.

Assay: qHTS assay to identify small molecule agonists of the peroxisome proliferator-activated receptor delta (PPARd) signaling pathway - cell viability counter screen (AID 743211); further: nearly all actives have a fitted effect of over 55% in size
Conditions: PPARd-bla HEK293H viability, CellTiter-Glo luminescence, 17 h; series mostly up to 62.6 µM
Method in brief: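 PPARd-bla HEK293H cells (UAS-beta-lactamase reporter) were treated with compounds for 17 h at 37 C. Viability was then read in the same wells by CellTiter-Glo luminescence after 30 min at room temperature.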
Potency means the concentration at half of the fitted maximal effect.

Row | SMILES | Potency
1 | CO[C@@H]1[C@H](OC(=O)NC(=O)CCl)CC[C@]2(CO2)[C@H]1[C@@]1(C)O[C@@H]1CC=C(C)C | inactive
2 | O=C(NCc1cccnc1)Nc1ccc([N+](=O)[O-])cc1 | inactive
3 | CN1C[C@H](CNC(=O)OCc2ccccc2)C[C@@H]2c3cccc4c3c(cn4C)C[C@H]21 | 26.6 µM (active)
4 | O=C1CN=C(c2ccccc2)c2cc(Cl)ccc2N1CC1CC1 | inactive
5 | C=CC[C@]1(O)CC[C@H]2[C@@H]3CCC4=CC(=O)CCC4=C3C=C[C@@]21C | inactive
6 | C=C(C#N)CCC#N | inactive
7 | CCn1cc[n+](C)c1 | inactive
8 | ClCC(Br)CBr (configuration not stated) | inactive
9 | COC(C)(C)CCC[C@H](C)C/C=C/C(C)=C/C(=O)OC(C)C | 38.9 µM (active)
10 | CC(=O)C(C)(C)C | inactive
11 | CO/N=C(/C(=O)OC)c1ccccc1COc1ccccc1C | inactive
12 | BrCC(Br)C1CCC(Br)C(Br)C1 (configuration not stated) | inactive
